FUS suppressor – rescues growth of FUS-expressing yeast; AID 1347120; S. cerevisiae FUS-expressing, growth rescue, OD600, 24 h; Potency, µM (top dose mostly 76.6 µM), usual class: activators; 390,000 compounds, 0.24% hits;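 further: potency means the concentration at half of the fitted maximal effect; plate controls were DMSO vehicle for no effect and reference control for full effect; nearly all actives have a fitted effect of over 55% in size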
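FUS-expressing yeast, raffinose-pregrown, induced in 2% galactose minimal medium at OD 0.005; compounds in a dilution series, 24hr at 30C. Growth restoration read as absorbance at 600 nm. CP55940 positive control, DMSO negative.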
PTHR1 ag – activates the human parathyroid hormone receptor PTHR1. 410,000 compounds, 0.075% hits. Potency, µM (top dose mostly 115 µM), inactives show at the top dose activation, most hits filed as activators. HEK293 GP2 PTHR1 cells, GloSensor cAMP luminescence, 1 h. Q03431. AID 743266; further: potency means the concentration at half of the fitted maximal effect; nearly all actives have a fitted effect of over 55% in size
Target sequence (Q03431 whole entry, looked up): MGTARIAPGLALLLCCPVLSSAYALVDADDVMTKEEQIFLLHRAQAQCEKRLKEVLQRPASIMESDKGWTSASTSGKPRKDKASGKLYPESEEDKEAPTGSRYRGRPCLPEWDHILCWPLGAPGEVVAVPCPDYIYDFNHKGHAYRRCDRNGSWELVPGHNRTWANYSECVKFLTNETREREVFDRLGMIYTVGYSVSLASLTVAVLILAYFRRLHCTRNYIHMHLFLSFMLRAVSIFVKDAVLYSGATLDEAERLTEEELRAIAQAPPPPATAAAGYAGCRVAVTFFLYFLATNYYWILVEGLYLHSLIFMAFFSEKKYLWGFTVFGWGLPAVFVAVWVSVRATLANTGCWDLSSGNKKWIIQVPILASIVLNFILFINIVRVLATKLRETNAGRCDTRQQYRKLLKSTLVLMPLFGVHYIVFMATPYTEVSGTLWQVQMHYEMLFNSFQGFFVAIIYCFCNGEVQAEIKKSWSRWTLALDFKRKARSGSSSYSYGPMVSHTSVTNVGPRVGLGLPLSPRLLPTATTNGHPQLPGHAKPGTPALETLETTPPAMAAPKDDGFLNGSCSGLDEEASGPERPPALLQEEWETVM
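HEK-293-derived GP2 cells expressing PTHR1 and a GloSensor cAMP reporter, 3,000/well, plated overnight, given luciferin plus IBMX (each 0.5 mM as added) for 1 h at 37 °C, then compound for 1 h at 37 °C. Luminescence was read after 15 min at room temperature.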
Abeta rescue – A-beta toxicity reversal in yeast; yeast expressing A-beta42, growth rescue, OD600, 48 h; response scale: 0% DMSO, 100% iron-clioquinol control; Potency, µM (series often up to 46.1 µM), usual class: activators; 410,000 compounds, 0.063% hits; AID 1347071; further: potency means the concentration at half of the fitted maximal effect; nearly all actives have a fitted effect of over 55% in size
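Growth rescue measured by 600 nm absorbance after 48 h yeast culture at 30 C with compound. Values normalized between DMSO and an equimolar ferric chloride plus clioquinol control.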
aSyn yeast inh – inhibitors of alpha-synuclein toxicity in yeast; Yeast expressing alpha-synuclein, growth rescue, BacTiter-Glo, 24 h; Potency, µM (doses to about 46.1 µM), for inactives: at the highest dose growth rescue (activation), hits mostly activators; 370,000 compounds, 0.14% hits; AID 652106; further: potency means the concentration at half of the fitted maximal effect; % of control where 0% means no effect; nearly all actives have a fitted effect of over 65% in size
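Readout is rescue of growth in alpha-synuclein-expressing yeast, so inhibitors of toxicity appear as activators. Growth after 24 hr at 30 deg C in galactose medium is quantified by luminescence.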
TDP43 rescue – inhibitors of TDP-43 toxicity in yeast; 410,000 compounds, 1.8% hits; Potency, µM (top dose mostly 46.1 µM), for inactives: at the top dose growth rescue (activation), actives largely listed as activators; TDP-43 expressing yeast growth rescue, BacTiter-Glo, 24 h; further: potency means the concentration at half of the fitted maximal effect; % of control where 0% means no effect; nearly all actives have a fitted effect of over 50% in size
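Readout is BacTiter-Glo luminescence of cell growth, so inhibitors register as activators. TDP-43-expressing yeast at OD600=0.02 in galactose medium, after raffinose pregrowth to mid-log, were incubated with compound for 24 hr at 30 deg C.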
LDHA inh – blocks human lactate dehydrogenase A. purified LDHA, NADH/diaphorase-resazurin fluorescence; active compounds read low. activity change, % (values are at about 110 or 230 µM). 480,000 compounds, 0.15% hits; in the data active means activity change below about -30%; inconclusive means mostly about -25% to -30%;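 further: plate controls were DMSO wells for no effect and wells without enzyme for full effect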
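Resorufin fluorescence (ex540/em590), read at 0 and 20 min after diaphorase/resazurin addition, reports the NADH left after a 5 min room-temperature reaction of 2 nM human LDH5 with 0.06 mM NADH and 0.2 mM pyruvate.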
* hit, by the source's call; i = inactive; ? = inconclusive; · = no result given; [ ] = another dose, or the depositor's remark. In the library only some 1.9% were active in any assay of this set; here they are far more common. Unless noted, the call rests on the fitted dose curve; in most records, active means well fitted curve in the direction sought with a large enough effect; inconclusive means small, poorly fitted or top-dose-only effect, or another doubt; inactive means no such curve, though single readings can be large; an effect the other way counts as inactive or inconclusive.

SMILES	FUS suppressor	PTHR1 ag	Abeta rescue	aSyn yeast inh	TDP43 rescue	LDHA inh
O=[N+]([O-])c1ccc(Oc2cccc(Br)c2)c2ccncc12	i	-29.2%	i	6.1%	15.8µM*	3.8
COC(=O)[C@]12CCCCC=C1N(CCc1ccc(OC)c(OC)c1)C(=O)[C@H](CC(=O)NCC13CC4CC(CC(C4)C1)C3)C2	8.91µM*	10.2%	i	-1.2%	-11.9%	3.1
Cc1ccc(-n2nc(-c3noc(C(=O)NCc4ccc(C)o4)n3)c(=O)n(C)c2=O)cc1	·	·	·	·	·	-8.1
CC(=O)Nc1ccc(-c2ccnc3c2CC(C)(C(=O)Nc2ccc(C(C)C)cc2)O3)cc1 (stereo not given)	?	-5.2%	i	-34.8%	35.5µM*	-6.8
COc1cc(/C=C/[N+](=O)[O-])ccc1OC(=O)/C=C/c1ccc(F)cc1	i	-3.5%	i	-17.5%	0.708µM*	-7.1
COc1ccc(C2C(C#N)=C(N)Oc3cc4c(cc32)OCO4)cc1 (stereo not given)	i	i	i	-7.6%	-14.4%	6.3
C/C(=N/Nc1ccc(C(F)(F)F)cn1)c1ccc([N+](=O)[O-])cc1	·	·	·	·	·	-1.5
O=C(c1ccc2c(c1)OCCO2)C1CCN(C(=O)c2ccc(F)cc2)CC1	i	-4.1%[57.5 µM]	i	11.6%	27.5%	-4.1
CCCCCCCCN1C(=O)[C@@H](CC(=O)N2CCN(C(=O)C3CC3)CC2)C[C@@]2(C(=O)OC)C1=C[C@H](C(C)C)O[C@@H]2C1CC1	28.2µM*	·	·	·	·	·
CCCn1nc(C(=O)OCC(=O)NCc2ccc(F)cc2)c2ccccc2c1=O	·	·	·	·	·	-10.2
Cn1c(N)c(C(C[N+](=O)[O-])c2ccccc2Cl)c(=O)n(C)c1=O (stereo not given)	i	-21.8%	i	-25.0%	14.1µM*	-2.3
CC(C)(C)C(=O)Nc1nnc(SCc2ccc(F)cc2)s1	i	-29.9%	?	·	17.8µM*	0.0
COC(=O)c1ccc(C2C=C(c3ccc(Cl)cc3)Nc3nc4ccccc4n32)cc1 (stereo not given)	i	-30.3%	i	·	10µM*	2.2
O=C(Nc1ccccc1F)c1ccc2c(Cl)c3c(nc2c1)CCCC3	·	·	·	·	·	2.4
O=C1N/C(=N\S(=O)(=O)c2ccccc2)S/C1=C\c1cc([N+](=O)[O-])ccc1O	i	i	i	2.0%	-14.7%	-36.4*
Cc1cc(C)c(C(N)=O)c(SCC(=O)c2cc(C)n(-c3cc(C)on3)c2C)n1	i	-81.6%	i	6.2%	35.5µM*	-2.0
COc1cccc(/C=N/NC(=O)C(=O)Nc2ccccc2OC(F)(F)C(F)F)c1O	i	i	i	22.4µM*	-1.7%	3.7
COc1ccc(-n2ncc3c(NC(C)C)ncnc32)cc1	i	-19.8%[57.5 µM]	i	-1.4%	?	-7.4
CC(C)C(C(=O)Nc1ccc(NC(N)=O)cc1)c1ccc(Cl)cc1 (stereo not given)	·	·	·	·	·	-2.3
COc1ccc(NC(=O)CCc2c(C)nc3c(-c4ccc(F)cc4)c(C)nn3c2C)c(OC)c1	i	-4.9%	i	·	9.7%	1.4
Cc1ccc(C(=O)C=Cc2ccc3c(c2)OCO3)c(C)c1	i	-27.7%	i	8.4%	?	-5.0
CC1=NN(c2nc(C)cc(C)n2)C(=O)C1Cc1cccc(Cl)c1 (stereo not given)	·	·	·	·	·	-13.2
O=C(Nc1ccccc1)c1cc(-c2ccco2)nc2ccccc12	·	·	·	·	·	-0.5
CCc1ccc(-c2nn(-c3ccccc3)cc2/C=N/O)cc1	·	·	·	·	·	7.2
O=Cc1ccc(-c2ccc([N+](=O)[O-])cc2Cl)o1	i	-11.3%	i	1.0%	11.2µM*	-5.6
SMILES	FUS suppressor	PTHR1 ag	Abeta rescue	aSyn yeast inh	TDP43 rescue	LDHA inh
NC(=O)Nc1ccc(Cl)cc1	i	-8.6%	i	-0.1%	-12.6%	-15.8
O=C(COc1ccc2ccc(=O)oc2c1)N1CCN(c2ccccc2)CC1	i	-11.7%	i	14.5%	20µM*	-5.1
Cc1ccc(-c2cc(C(=O)O)c3cc(C)cc(C)c3n2)cc1	·	·	·	·	·	-0.8
CC(=O)c1cnn(-c2ccccc2)c1C	i	-20.5%	i	-10.3%	-4.1%	-4.8
O=C(CCn1c(=O)oc2ccccc21)N(Cc1ccccc1)c1ccccc1	i	-51.6%	i	-0.5%	22.4µM*	-19.2
O=C(NCc1ccc(F)cc1)c1ccc2c(Cl)c3c(nc2c1)CCCC3	i	i	?	·	0.0%	-3.1
CCCC(=O)Nc1sc(Cc2ccccc2)c(C)c1C(N)=O	i	-2.4%	i	-19.5%	17.8µM*	-0.6
O=S(=O)(c1ccc2[nH]c3c(c2c1)CCCC3)N1CCCCC1	i	-34.4%	i	0.0%	-9.8%	4.0
O=[N+]([O-])c1ccc(S(=O)(=O)N2CCN(C3CCN(Cc4ccccc4)CC3)CC2)cc1	i	i	i	0.2%	-6.3%	-19.2
CCOc1ccc(-c2noc(-c3nnn(-c4ccccc4OCC)c3N)n2)cc1	·	·	·	·	·	2.3
Cc1ccc(C(=O)OCC(=O)c2cc(C)n(Cc3ccccc3)c2C)o1	·	·	·	·	·	0.7
C1=C(c2ccccc2)Nc2nc3ccccc3n2C1c1ccccc1 (stereo not given)	·	·	·	·	·	15.2
Cc1cc(C(=O)Nc2nc(-c3ccccn3)cs2)ccc1[N+](=O)[O-]	i	-41.2%	i	?	?	1.6
O=[N+]([O-])c1cc(C(F)(F)F)ccc1NCCc1c[nH]c2ccc(O)cc12	i	-1.2%[57.5 µM]	i	16.7%	6.4%	8.5
CN1/C(=C/C(=O)CSc2ccccc2C(=O)O)C(C)(C)c2ccccc21	i	-26.6%	?	8.9%	20µM*	-8.3
CCOc1ccccc1NC(=O)C(=O)c1c[nH]c2ccccc12	·	·	·	·	·	0.2
CCOC(=O)C1=C(COC(=O)c2ccc([N+](=O)[O-])s2)NC(=O)NC1C (stereo not given)	i	-34.2%	i	-73.8%	20µM*	3.0
Oc1ccc(NCc2ccc(OCc3ccccc3)cc2)cc1	?	?	i	-25.9%	15.8µM*	8.5
O=C1CSC(c2ccc(Cl)c(Cl)c2)N1c1nccs1 (stereo not given)	i	-6.4%	i	0.6%[1.84 µM]	14.1µM*	-1.2
Cc1ccc(C)c(NC(=O)CSc2cccc3cccnc23)c1	i	-31.0%	i	21.2%	5.62µM*	-9.9
CCCS(=O)(=O)c1c(S(=O)(=O)CCC)c2cc(C(C)(C)C)ccn2c1C(=O)c1ccc(OC)c(OC)c1	i	i	i	·	-8.0%	-1.5
Cc1cc(C(=O)C(C)Sc2cccc[n+]2[O-])c(C)n1-c1ccc(Cl)cc1 (stereo not given)	i	-37.3%	i	2.82µM*	?	-2.7
O=C(CSc1ncnc2ccccc12)NCC(=O)c1ccccc1	i	-11.7%	?	22.6%	12.6µM*	-3.4
CC(=O)c1sc2nc(C)c3c(c2c1N)CCCC3	i	i	i	17.8µM*	12.6µM*	3.7
CC(C)(C)OC(=O)NCCCC[C@H](NC(=O)c1nc[nH]c1C(=O)NC(c1ccccc1)c1ccccc1)C(=O)OC(C)(C)C	15.8µM*	-31.2%	i	7.8%	-8.1%	8.7
c1ccc(CN2CCN(c3ncnc4c3cnn4-c3ccccc3)CC2)cc1	i	-46.8%	i	·	5.3%	-2.4
